# Laboratory results published in PubChem BioAssay (NCATS).
# Records with an inconclusive call do not appear. Calls of active or inactive are those of the source. Calls follow the shape of the dose curve; as a rule, active = well fitted cell-killing curve with a large enough effect; inconclusive = small, poorly fitted or top-dose-only effect; inactive = flat fitted curve, though single readings scatter.
# Assay: Cell Viability - LYMP2-021 (AID 974);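 also: compound exposure lasts 24 hours at 37 °C; nearly all actives have a fitted effect of over 55% in size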; as to activity change, negative = cytotoxicity: % is scaled to controls: 0 for no effect and ±100 for the full control effect
# Settings: LYMP2-021 lymphoblastoid cells viability; series mostly up to 92.2 µM; activity change, negative = cytotoxicity: at the top concentration
# In short: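 ATP luminescence (CellTiter-Glo, 30 min RT) after 24 h compound exposure at 37 C; 2500 human lymphoblastoid cells/well, 5 h settle beforehand. Cytotoxicity = concentration-dependent ATP drop, AC50 by Hill fit.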
# Potency is read from the fitted curve at half-maximal effect.
Structure (SMILES),Potency,"activity change, negative = cytotoxicity"
ClC1=C(Cl)C2(Cl)C3C4CC(C5OC45)C3C1(Cl)C2(Cl)Cl (stereo not given),39.8 µM (active),–
CCOCN(C(=O)CCl)c1c(C)cccc1CC,50.1 µM (active),–
ClC(Cl)=C(c1ccc(Cl)cc1)c1ccc(Cl)cc1,inactive,–
ClC1=C(Cl)C2(Cl)C3C4C=CC(C4)C3C1(Cl)C2(Cl)Cl (stereo not given),63.1 µM (active),–
O=C(O)COc1ccc(Cl)cc1Cl,inactive,–
C/C=C/c1ccc2c(c1)OCO2,–,-14.1% (inactive)
O=S1OCC2C(CO1)C1(Cl)C(Cl)=C(Cl)C2(Cl)C1(Cl)Cl (stereo not given),–,-28.5% (inactive)
C=CCc1ccc(OC)cc1,–,-1.19% (inactive)

# Assay: Cell Viability - LYMP2-023 (AID 975); also: nearly all actives have a fitted effect of over 55% in size;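 as to activity change, negative = cytotoxicity: cellular ATP measured by luciferase luminescence as viability proxy; plate controls were DMSO only for no effect and 92 µM tetraoctylammonium bromide control for full effect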
# Settings: LYMP2-023 lymphoblastoid cell viability; series mostly up to 92.2 µM; activity change, negative = cytotoxicity: at the top concentration
# In short: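 CellTiter-Glo luminescence after 30 min at room temperature; decrease in intracellular ATP reflects toxicity. Cells: human lymphoblastoid line, 2500/well, 24 hr compound exposure at 37 C. AC50 fitted to standard Hill equation from concentration-response.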
Structure (SMILES),"activity change, negative = cytotoxicity",Potency
CCNc1nc(Cl)nc(NC(C)C)n1,-4.37% (inactive),–
ClC1=C(Cl)C2(Cl)C3C4CC(C5OC45)C3C1(Cl)C2(Cl)Cl (stereo not given),–,39.8 µM (active)
ClC(Cl)=C(c1ccc(Cl)cc1)c1ccc(Cl)cc1,–,inactive
O=C(O)COc1ccc(Cl)cc1Cl,–,inactive
COC(=O)NC(=S)Nc1ccccc1NC(=S)NC(=O)OC,-2.56% (inactive),–
C/C=C/c1ccc2c(c1)OCO2,-0.458% (inactive),–
COP(=S)(OC)Oc1ccc([N+](=O)[O-])cc1,-14.1% (inactive),–
O=S1OCC2C(CO1)C1(Cl)C(Cl)=C(Cl)C2(Cl)C1(Cl)Cl (stereo not given),-17.6% (inactive),–
C=CCc1ccc(OC)cc1,-4.52% (inactive),–
ClC1=C(Cl)C2(Cl)C3C(Cl)C=CC3C1(Cl)C2(Cl)Cl (stereo not given),-26.8% (inactive),–
CNC(=O)O/N=C/C(C)(C)SC,-28.1% (inactive),–
c1ccc(N=Nc2ccccc2)cc1,-2.04% (inactive),–

# Assay: Cell Viability - LYMP2-025 (AID 976);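 as to activity change, negative = cytotoxicity: plate controls were DMSO only for no effect and tetraoctylammonium bromide control for full effect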
# Settings: LYMP2-025 lymphoblastoid cell viability; series mostly up to 92.2 µM; activity change, negative = cytotoxicity: at the top concentration
# In short: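 CellTiter-Glo luminescence (cellular ATP) after 24 h compound exposure at 37 C; LYMP2-025 human lymphoblastoid cells, 2500/well, complete medium. Tetraoctylammonium bromide positive control. AC50 by Hill equation fit of qHTS concentration-response.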
Structure (SMILES),"activity change, negative = cytotoxicity",Potency
CCNc1nc(Cl)nc(NC(C)C)n1,-6.81% (inactive),–
ClC1=C(Cl)C2(Cl)C3C4CC(C5OC45)C3C1(Cl)C2(Cl)Cl (stereo not given),–,50.1 µM (active)
ClC(Cl)=C(c1ccc(Cl)cc1)c1ccc(Cl)cc1,–,inactive
ClC1=C(Cl)C2(Cl)C3C4C=CC(C4)C3C1(Cl)C2(Cl)Cl (stereo not given),–,50.1 µM (active)
O=C(O)COc1ccc(Cl)cc1Cl,–,inactive
COC(=O)NC(=S)Nc1ccccc1NC(=S)NC(=O)OC,-11.1% (inactive),–
C/C=C/c1ccc2c(c1)OCO2,-10.1% (inactive),–
COP(=S)(OC)Oc1ccc([N+](=O)[O-])cc1,-13.4% (inactive),–
O=S1OCC2C(CO1)C1(Cl)C(Cl)=C(Cl)C2(Cl)C1(Cl)Cl (stereo not given),-19.8% (inactive),–
C=CCc1ccc(OC)cc1,-1.43% (inactive),–
ClC1=C(Cl)C2(Cl)C3C(Cl)C=CC3C1(Cl)C2(Cl)Cl (stereo not given),-32% (inactive),–
CNC(=O)O/N=C/C(C)(C)SC,-7.16% (inactive),–
c1ccc(N=Nc2ccccc2)cc1,-10.8% (inactive),–
CCc1cccc(CC)c1N(COC)C(=O)CCl,-29.7% (inactive),–

# Assay: Cell Viability - LYMP2-002 (AID 977);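 as to activity change, negative = cytotoxic: plate controls were DMSO only for no effect and 92 µM tetraoctylammonium bromide for full effect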
# Settings: LYMP2-002 lymphoblastoid cell viability, qHTS; series mostly up to 92.2 µM; activity change, negative = cytotoxic: at the top concentration
# In short: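 Human lymphoblastoid cells (2500/well) in complete medium were preincubated 5 hr at 37 C, then exposed to compounds for 24 hr at 37 C. Intracellular ATP was read by CellTiter-Glo luminescence; AC50 came from Hill-equation concentration-response fits.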
Structure (SMILES),"activity change, negative = cytotoxic",Potency
CCNc1nc(Cl)nc(NC(C)C)n1,1.7% (inactive),–
ClC1=C(Cl)C2(Cl)C3C4CC(C5OC45)C3C1(Cl)C2(Cl)Cl (stereo not given),–,31.6 µM (active)
CCOCN(C(=O)CCl)c1c(C)cccc1CC,-24.9% (inactive),–
ClC(Cl)=C(c1ccc(Cl)cc1)c1ccc(Cl)cc1,–,inactive
O=C(O)COc1ccc(Cl)cc1Cl,–,inactive
COC(=O)NC(=S)Nc1ccccc1NC(=S)NC(=O)OC,19% (inactive),–
C/C=C/c1ccc2c(c1)OCO2,1.06% (inactive),–
COP(=S)(OC)Oc1ccc([N+](=O)[O-])cc1,17% (inactive),–
C=CCc1ccc(OC)cc1,-0.663% (inactive),–
CNC(=O)O/N=C/C(C)(C)SC,-10.4% (inactive),–
c1ccc(N=Nc2ccccc2)cc1,-21.4% (inactive),–

# Assay: Cell Viability - LYMP2-006 (AID 978); also: nearly all actives have a fitted effect of over 60% in size; as to activity change, negative = cytotoxicity: % is scaled to controls: 0 for no effect and ±100 for the full control effect
# Settings: LYMP2-006 lymphoblastoid cell viability, qHTS; series mostly up to 92.2 µM; activity change, negative = cytotoxicity: at the top concentration
# In short: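 Concentration-dependent loss of intracellular ATP in a human lymphoblastoid line after 24 hr treatment at 37 C was measured by CellTiter-Glo luminescence, with AC50 values obtained from standard Hill-equation modelling.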
Structure (SMILES),"activity change, negative = cytotoxicity",Potency
CCNc1nc(Cl)nc(NC(C)C)n1,-7.95% (inactive),–
ClC1=C(Cl)C2(Cl)C3C4CC(C5OC45)C3C1(Cl)C2(Cl)Cl (stereo not given),–,31.6 µM (active)
CCOCN(C(=O)CCl)c1c(C)cccc1CC,–,50.1 µM (active)
ClC(Cl)=C(c1ccc(Cl)cc1)c1ccc(Cl)cc1,–,inactive
ClC1=C(Cl)C2(Cl)C3C4C=CC(C4)C3C1(Cl)C2(Cl)Cl (stereo not given),–,39.8 µM (active)
O=C(O)COc1ccc(Cl)cc1Cl,–,inactive
COC(=O)NC(=S)Nc1ccccc1NC(=S)NC(=O)OC,-11.8% (inactive),–
C/C=C/c1ccc2c(c1)OCO2,-9.25% (inactive),–
COP(=S)(OC)Oc1ccc([N+](=O)[O-])cc1,-11.7% (inactive),–
C=CCc1ccc(OC)cc1,-6.9% (inactive),–
CNC(=O)O/N=C/C(C)(C)SC,8.15% (inactive),–
c1ccc(N=Nc2ccccc2)cc1,-29.3% (inactive),–

# Assay: Cell Viability - LYMP2-007 (AID 979);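 also: cells exposed to compound for 24 h before reading; nearly all actives have a fitted effect of over 60% in size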;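 as to activity change, negative = cytotoxicity: 0% = DMSO only and the negative end = 92 µM tetraoctylammonium bromide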
# Settings: LYMP2-007 lymphoblastoid cell viability; series mostly up to 92.2 µM; activity change, negative = cytotoxicity: at the top concentration
# In short: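 qHTS cytotoxicity: 2500 cells/well, 5 hr 37 C settle, compound 24 hr 37 C, CellTiter-Glo 30 min RT, luminescence. Decrease in ATP = toxicity. AC50 by standard Hill equation; tetraoctylammonium bromide positive control.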
Structure (SMILES),"activity change, negative = cytotoxicity",Potency
CCNc1nc(Cl)nc(NC(C)C)n1,-1.11% (inactive),–
ClC1=C(Cl)C2(Cl)C3C4CC(C5OC45)C3C1(Cl)C2(Cl)Cl (stereo not given),–,31.6 µM (active)
CCOCN(C(=O)CCl)c1c(C)cccc1CC,–,50.1 µM (active)
ClC(Cl)=C(c1ccc(Cl)cc1)c1ccc(Cl)cc1,–,inactive
ClC1=C(Cl)C2(Cl)C3C4C=CC(C4)C3C1(Cl)C2(Cl)Cl (stereo not given),-29.7% (inactive),–
O=C(O)COc1ccc(Cl)cc1Cl,–,inactive
COC(=O)NC(=S)Nc1ccccc1NC(=S)NC(=O)OC,0.801% (inactive),–
C/C=C/c1ccc2c(c1)OCO2,-3.02% (inactive),–
COP(=S)(OC)Oc1ccc([N+](=O)[O-])cc1,-1.14% (inactive),–
O=S1OCC2C(CO1)C1(Cl)C(Cl)=C(Cl)C2(Cl)C1(Cl)Cl (stereo not given),-27.1% (inactive),–
C=CCc1ccc(OC)cc1,-0.0848% (inactive),–
CNC(=O)O/N=C/C(C)(C)SC,-20.2% (inactive),–
c1ccc(N=Nc2ccccc2)cc1,–,31.6 µM (active)
